Assay results from PubChem BioAssay.
Activity calls are given as the source filed them. Unless noted, the rule behind the calls is not given here.

Experiments:
[1] = test system: XIP peptide (Xip251-270) binding; experiment: XIP fragment 251-270 binding compounds – biochemical, small-molecule microarray, fluorescence 635/667 nm, 0.1 µg/mL protein, primary screen (AID 1182); conditions: fluorescent protein binding, 635 nm, higher = more signal, called active from +8 up or from −8 down
[2] = test system: XIP peptide (Xip251-270); experiment: compounds binding XIP fragment 251-270 – biochemical, small-molecule microarray, fluorescence 635/667 nm, 0.5 µg/mL protein, primary screen (AID 1183); conditions: fluorescence 635 nm, higher = more signal
[3] = blood-stage malaria parasite viability loss – strain 3D7, DAPI fluorescence, 100 nL, primary screen (AID 1184);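 note: parasites grown inside human red blood cells in medium with human serum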; conditions: P. falciparum 3D7 growth, 3 d, higher = more signal
[4] = target: Homeobox protein Hox-A13 (Mus musculus) (UniProt Q62424); experiment: disruptors of Hoxa13 oligonucleotide interaction – biochemical, fluorescence polarization, labeled oligonucleotide, primary screen (AID 1185); conditions: Hoxa13:DNA binding, 15 min, higher = more signal, called active from +8 up or from −8 down
[5] = blockers of DNA damage checkpoint Chk1 activation – imaging, HeLa, hydroxyurea, phospho-Chk1 antibody, percent positive cells, primary screen (AID 1186); conditions: hydroxyurea-induced phospho-Chk1 immunofluorescence imaging, higher = more signal
[6] = blockers of DNA damage checkpoint Chk1 activation – imaging, HeLa, hydroxyurea, phospho-Chk1 nuclear intensity, primary screen (AID 1187); conditions: hydroxyurea-induced phospho-Chk1 immunofluorescence imaging, higher = more signal

Sequence of Homeobox protein Hox-A13 (Mus musculus) (Q62424 whole entry, looked up): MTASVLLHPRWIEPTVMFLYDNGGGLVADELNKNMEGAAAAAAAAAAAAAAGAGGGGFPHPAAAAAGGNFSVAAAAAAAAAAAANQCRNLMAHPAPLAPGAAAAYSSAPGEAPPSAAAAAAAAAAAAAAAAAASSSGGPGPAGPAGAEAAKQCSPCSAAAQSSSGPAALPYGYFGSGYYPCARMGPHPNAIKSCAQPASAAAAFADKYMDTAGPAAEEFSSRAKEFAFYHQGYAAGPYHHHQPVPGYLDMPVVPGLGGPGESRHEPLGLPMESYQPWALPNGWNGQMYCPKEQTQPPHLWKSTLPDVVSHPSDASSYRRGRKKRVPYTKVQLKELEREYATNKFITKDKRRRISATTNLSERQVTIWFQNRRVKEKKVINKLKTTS

Row | Compound | composite z-score [1] | composite z-score [2] | z-score [3] | z-score [4] | z-score [5] | z-score [6]
1 | O=C1N(Cc2ccccc2)Cc2ccccc2C[C@@]12COC(c1ccc(OCCCO)cc1)=N2 | 0.704 (inactive) | 0.311 | -2.08 | -4.67 (inactive) | -0.266 (inactive) | 0.273 (inactive)
2 | CCCN1C(=O)[C@@]2(c3ccc([N+](=O)[O-])cc3)CC(=O)N(C3CCCCC3)[C@@H]2c2ccc(CO)cc21 | -0.403 (inactive) | 0.107 | 0.069 | -1.26 (inactive) | 0.257 (inactive) | 0.105 (inactive)
3 | CC(C)C[C@H]1NC(=O)CNC(=O)[C@@]23C(=O)N[C@@H](Cc4ccccc4)C2[C@H](C)[C@@]2(C)O[C@H]2C3/C=C/C/C=C\CNC1=O (some centres not stated) | 0.282 (inactive) | 0.685 | 0.933 | -5.94 (inactive) | -0.386 (inactive) | -0.0588 (inactive)
4 | CC(=O)NCCCC[C@@H]1NC(=O)[C@H]2C[C@@H](C(=O)O)[C@@H](c3cccc(OCCO)c3)N2C1=O | 1.31 (inactive) | 0.806 | -0.48 | -2.31 (inactive) | 0.165 (inactive) | -0.347 (inactive)
5 | COc1ccc(NN2C(C(O)c3ccccc3)C=CC3C(=O)N(C4CCCCC4)C(=O)C32)cc1 (configuration not stated) | 0.387 (inactive) | 0.745 | -1.08 | -4.8 (inactive) | 0.329 (inactive) | 0.711 (inactive)
6 | C=C(C)C1CN([C@H](CO)c2ccccc2)C(=O)/C1=C\c1ccccc1 (some centres not stated) | -0.598 (inactive) | 0.36 | -1.9 | -1.05 (inactive) | -0.484 (inactive) | -0.234 (inactive)
7 | CC(C)(C)OC(=O)CC[C@@]1(C(N)=O)N=C(c2ccc(OCCCO)cc2)O[C@@H]1c1ccccc1CN=[N+]=[N-] | -0.015 (inactive) | 0.297 | 1.1 | -4.71 (inactive) | 0.3 (inactive) | 0.317 (inactive)
8 | CC(C)Cc1ccc(CN2CC[C@@H](NC(=O)c3ccccc3)C2)cc1 | 0.321 (inactive) | 0.447 | -1.68 | -1.52 (inactive) | -0.681 (inactive) | -0.744 (inactive)
9 | O=C1C[C@@](C(=O)NCC(F)(F)F)(c2ccc([N+](=O)[O-])cc2)[C@@H](c2ccc(CO)cc2I)N1CC12CC3CC(CC(C3)C1)C2 | 2.08 (inactive) | 0.797 | -1.23 | -2.47 (inactive) | -0.353 (inactive) | -0.245 (inactive)
10 | COc1ccc(CCNC(=O)[C@@H]2c3ccccc3C(=O)N(Cc3cc(F)cc(C(F)(F)F)c3)[C@H]2c2ccc(CO)cc2)cc1 | 0.614 (inactive) | 0.906 | -1.42 | -3.95 (inactive) | -0.0525 (inactive) | 0.275 (inactive)
11 | CC(=O)NCCCC[C@@H]1NC(=O)[C@H]2C[C@@H](C(=O)NCCCCCN)[C@@H](c3ccc(O)cc3)N2C1=O | 0.222 (inactive) | 0.562 | 0.0481 | -2.29 (inactive) | 0.32 (inactive) | -0.163 (inactive)
12 | CO[C@H]1O[C@H](CO)[C@@H](OC(=O)CCc2ccccc2)[C@@H]2OC(=O)[C@@H](Cc3ccc4ccccc4c3)C/C=C/C[C@H](Cc3ccc4ccccc4c3)C(=O)O[C@@H]12 | 0.204 (inactive) | 0.448 | -2.13 | -4.15 (inactive) | -0.267 (inactive) | -0.343 (inactive)
13 | CC(CO)N1C(=O)[C@@H]2[C@H]3C(=O)OCC=C[C@H]3OC23C=CCN(c2ccc4ccccc4c2)C(=O)[C@@H]13 (some centres not stated) | -0.0975 (inactive) | 0.547 | 0.48 | -4.49 (inactive) | -0.233 (inactive) | 0.0823 (inactive)
14 | COC(=O)C[C@H]1O[C@]2(C(=O)N(C)c3ccccc32)[C@@H](C)[C@@H]1[Si](C)(C)c1ccccc1 | -0.182 (inactive) | 0.428 | -1.48 | -7.09 (inactive) | -0.0412 (inactive) | 0.192 (inactive)
15 | CC(C)(C)OC(=O)CC[C@]1(C(N)=O)N=C(c2ccc(OCCCO)cc2)O[C@H]1c1ccccc1N=[N+]=[N-] | 0.466 (inactive) | 0.351 | 0.129 | -6.52 (inactive) | -0.373 (inactive) | -0.285 (inactive)
16 | COc1ccc(CCNC(=O)[C@@]2(C)c3ccccc3C(=O)N(Cc3ccc(OC(F)(F)F)cc3)[C@H]2c2ccc(CO)cc2)cc1 | 1.06 (inactive) | 0.666 | -1.21 | -4.22 (inactive) | -0.141 (inactive) | -0.102 (inactive)
17 | CC(C)N1C(=O)[C@@]2(Cc3ccccc31)c1ccccc1C(=O)N(Cc1ccccc1)[C@H]2c1ccc(CO)cc1 | -0.205 (inactive) | -0.0467 | -0.32 | -0.075 (inactive) | 0.273 (inactive) | 0.685 (inactive)
18 | C=CCNC(=O)[C@H]1[C@@H]2C(=O)O[C@@H](c3ccccc3)[C@@H](c3ccccc3)N2[C@@H](c2ccc(OCCO)cc2)[C@]12C(=O)N(C(=O)OCCOC)c1ccc(C#CCNC(N)=O)cc12 | 0.797 (inactive) | 0.579 | 0.0978 | -1.67 (inactive) | -0.128 (inactive) | -0.209 (inactive)
19 | C=C(COC)C(=O)CC[C@H](OC(C)=O)c1ccccc1OCCO | -0.245 (inactive) | 0.337 | -2.64 | -3.78 (inactive) | -0.201 (inactive) | -0.218 (inactive)
20 | C=C(CCCC)/C(=C/C[C@@H](OC(C)=O)c1cccc(OCCO)c1)c1cc(C(=O)OC)ccc1OC | -0.234 (inactive) | 0.826 | -3.06 | -5.01 (inactive) | 0.496 (inactive) | 0.331 (inactive)
21 | O=C1c2ccccc2[C@@]2(Cc3ccccc3N(CC(F)(F)F)C2=O)[C@H](c2ccc(CO)cc2)N1Cc1ccccc1 | -0.158 (inactive) | -0.48 | -1.17 | 1.26 (inactive) | -0.191 (inactive) | -0.494 (inactive)
22 | [N-]=[N+]=NCc1ccccc1C[C@@]1(C(=O)NCCN2CCOCC2)N=C(c2ccc(OCCCO)cc2)O[C@@H]1c1ccccc1 | 0.682 (inactive) | 0.629 | -2.11 | -4.43 (inactive) | 0.174 (inactive) | 0.47 (inactive)
